Source: ChEMBL document CHEMBL4513216, “Probing the Open Global Health Chemical Diversity Library for Multistage-Active Starting Points for Next-Generation Antimalarials” (ACS Infect Dis, 2020)
Among all 69,000 compounds or so, about 8,600 (12%) showed an effect of 50% or more. Shown is part of a subset that was picked to be rich in strong results.

test system: Plasmodium berghei; assay: Screen against P. berghei liver stage (PbLuc), transformed with Luciferase, at 10uM; format: functional, HepG2; conditions: tested at 10 uM

| SMILES | INHIBITION [%] |
| --- | --- |
| OCC1(Cc2ccc(Cl)cc2)CCN(Cc2cccnc2)CC1 | 92 |
| CCc1nnc2n1CCN(Cc1ncc(-c3ccc(F)cc3)o1)C2 | -3.235 |
| CNc1nc(CNC(=O)Nc2cccc(-n3ccc(C)n3)c2)cs1 | 7.42 |
| OCCOc1cc(F)ccc1NCc1ccc(F)c(F)c1 | -16.8 |
| Cc1nn(C)cc1CN1CCc2nc3sccc3c(=O)n2CC1 | 30.5 |
| CC1(C)CC(C(=O)N2CCC3(CCC(=O)N(C4CC4)C3)CC2)CCO1 (stereo not drawn) | 53.3 |
| CN(C)CCN(Cc1ccc(Cl)cc1)C(=O)c1ccncc1 | 10.6 |
| COc1cccc2c3c(c(=O)[nH]c12)CC(C)(C)O3 | -6.18 |
| CNC(=O)c1ccc(CNC(=O)NCCN(C)C2CCCC2)cc1 | -2.53 |
| CCOc1cc(=O)n2c(c1C(=O)OCc1ccc(F)cc1)CCCC2 | -3.77 |
| O=C([C@@H]1C[C@@H]2CCN(C3CCOCC3)C[C@H]2O1)N1CCOCC1 | -28 |
| COc1ccc(-c2ccc(C3CNCCO3)nc2)cc1 (stereo not drawn) | 91.6 |
| CCC(CO)N(Cc1cccc(-n2cccn2)c1)Cc1cccs1 (stereo not drawn) | 53.2 |
| Cc1cc(C(=O)N2C[C@H](C(C)C)[C@@H](N(C)C)C2)cs1 | 47.2 |
| CN1CCCC(c2cccc(-c3cccc(Cl)c3)n2)C1 (stereo not drawn) | 64.7 |
| CO[C@H]1CN(Cc2ccc(F)c(F)c2)C[C@@]12CCCO2 | 35.2 |
| CC(NC(=O)CCC(=O)c1cccs1)c1nnc2n1CCC2 (stereo not drawn) | -31.5 |
| Cn1cc(-c2cccc(CNC(=O)N3CCC[C@@H]3CO)c2)cn1 | -21.6 |
| O=C1CCC2(CCNCC2)CN1Cc1nncn1CCc1ccccc1 | 0.348 |
| COc1cccc(CN(C)CC2=Nc3ccccc3S(=O)(=O)N2)c1 | 69.7 |
| Cc1cc(NC(=O)NCC2CCN(C(C)C)C2)no1 (stereo not drawn) | -25.8 |
| CCS(=O)(=O)N1CC[C@@H]2[C@H](CC1)N(Cc1cccnc1)CCS2(=O)=O | 5.56 |

| SMILES | INHIBITION [%] |
| --- | --- |
| CC(O)CN(C(=O)NC1CC1)C(C)C (stereo not drawn) | 55.4 |
| O=C(CC1CCCC1)N1CCCC1c1ccc(CN2CCOCC2)cn1 (stereo not drawn) | 30.25 |
| COc1ccc2[nH]c(=O)c(CN(C)CCN3CCCC3)cc2c1 | 63.9 |
| CC(=O)N1CCC(c2cncc(Cl)n2)CC1 | 1.62 |
| Cc1nc(C)n(CC2CCCCN2CC(=O)N(C)Cc2ccco2)n1 (stereo not drawn) | 28.6 |
| CC(NC(=O)NCCCN1CCCC1)c1nncn1C (stereo not drawn) | 0.914 |
| CCC1=N[C@@]2(CC[C@@H]3CN(Cc4cccc(Cl)c4)C[C@@H]32)C(=O)N1C | 30.3 |
| CCc1nnsc1C(=O)N1CCCN(Cc2ccc(C)cc2)CC1 | 29.4 |
| O=C(c1cccnc1N1CCCCC1)N1CCCC(n2cccn2)C1 (stereo not drawn) | -11.9 |
| CC(C)Cc1cc(NC(=O)c2cccnc2)n(C)n1 | -10.6 |
| Cn1ncnc1CNc1ccccc1C(=O)NC(C)(C)C | 1.2 |
| Cc1ccc(C#N)c(N2CCCC(c3nccn3Cc3cscn3)C2)n1 (stereo not drawn) | 56.7 |
| Cc1n[nH]c(C)c1C1COCCN1C(=O)c1ccc2c(c1)CCO2 (stereo not drawn) | 32.125 |
| CC1CCN(c2ncc(C#N)c(N)n2)CC1 | -10.3 |
| Cc1sc(-c2ccco2)nc1C(=O)N1CCCC1Cn1cccn1 (stereo not drawn) | 34.7 |
| Cn1cc(N2CCC3(CCCN(Cc4ccc(F)cc4)C3)C2=O)cn1 (stereo not drawn) | 67.2 |
| CCc1nnc2n1CCN(C(=O)CN(CC)CC)C2 | 49.8 |
| O=C(CC1CCCC1)N1C[C@H](Oc2cccnc2)[C@H]2OCCC[C@H]21 | -24.5 |
| Cc1ccc(S(=O)(=O)NC(=O)CCc2ccccc2)cc1N(C)C | 12.589 |
| COc1ccc(CNCC(C)Oc2ccccn2)cc1 (stereo not drawn) | -30.8 |
| CNC(=O)[C@H]1C[C@@H]2CN(S(=O)(=O)c3cccc(C)c3)C[C@@H]2N1C | 50.7 |
| Cc1cc(C)n(CC2CCN(CC(O)Cn3cccn3)CC2)n1 (stereo not drawn) | -12.2 |

| SMILES | INHIBITION [%] |
| --- | --- |
| CCSCC(C)NCc1cn2ccccc2n1 (stereo not drawn) | -20 |
| Cc1noc(C)c1CN1CCC2(CC1)NC(=O)CC2c1ccccc1 (stereo not drawn) | 65.7 |
| CN(C)S(=O)(=O)N1C[C@H]2CCC[C@@]2(COCC2CCOCC2)C1 | 40.8 |
| CN(C)c1ccc(C(=O)N2CCCC2c2cnn(C)c2)cn1 (stereo not drawn) | -13.3 |
| Cn1nc(C(=O)N2CCOCC2)cc1C(=O)Nc1ncc(Cl)cc1Cl | -0.71 |
| COCCc1ncc(CNC2(c3ccc(Cl)cc3)CC2)cn1 | -57.4 |
| CCSCc1cccc(NCc2cccnc2)c1 | 61.6 |
| CO[C@H]1CN(C(C)C)C[C@@H]1NC(=O)Nc1ccc(C(F)(F)F)cc1 | 40.3 |
| CN1CC(=O)N(c2cccc(F)c2)CC12CCN(CC1CCOCC1)C2 (stereo not drawn) | -4.23 |
| COCCc1ncc(CN2CCC3(CCCN(CC4CC4)C3)C2)cn1 (stereo not drawn) | 46.6 |
| CC1CN(Cc2cccc(CN)c2)CCO1 (stereo not drawn) | 59.1 |
| CSCC[C@@H]1CN2CCC[C@H]2CN1Cc1coc2ccc(C)cc2c1=O | 40.09 |
| CCOC(=O)c1ccccc1NC(=O)CN(C)Cc1ccccc1Cl | 68.9 |
| COc1ccc(CNC2CCc3ncnn3C2)cc1OCCCC#N (stereo not drawn) | 28.7 |
| COCCOCC(=O)Nc1nc2c(OC)cc(F)cc2s1 | 7.65 |
| CC(C)c1nc(CN(C)C(=O)CNS(=O)(=O)c2cccs2)cs1 | 26.6 |
| O=C(C1CCCC1)N1CCCC(c2nc(O)cc(-c3ccncc3)n2)C1 (stereo not drawn) | 18.3 |
| COc1cccc(-c2nnn(C3CCN(CC(F)(F)F)C3=O)n2)c1 (stereo not drawn) | -73.4 |
| Cn1c(NCC(O)c2ccccc2F)c(C#N)c(=O)n(C)c1=O (stereo not drawn) | -5.25 |
| Cc1cccc2sc(NC(=O)CN3CCC(C)CC3)nc12 | 14.1 |
| O=C1[C@H]2CN(Cc3ccccn3)C[C@H]2CN1c1ccsc1 | 56.7 |
| CC(=O)Nc1nc(CNc2ccccc2CCC(F)(F)F)cs1 | 42.6 |

| SMILES | INHIBITION [%] |
| --- | --- |
| Cc1noc(C)c1C1CCCN1C(=O)CN1CC2(CCNCC2)OC1=O (stereo not drawn) | 36.8 |
| Cn1cc(CN2CCCC(n3c(=O)oc4ccccc43)C2)cn1 (stereo not drawn) | 2.14 |
| CC(C)S(=O)(=O)N1CCN(C(=O)c2cnn(C)c2Cl)CC1 | 19.845 |
| Cc1nc(C)c(S(=O)(=O)NC(=O)c2ccsc2)s1 | 21.8 |
| Cc1ccc(S(C)(=O)=O)cc1NCC(=O)NCCC1=CCCCC1 | -50.7 |
| CCOC1COC2(CCN(c3ncc(C)cn3)CC2)C1 (stereo not drawn) | 10.6 |
| Cc1noc(C)c1S(=O)(=O)N1CCc2nc(C3CCNCC3)ncc2C1 | 34 |
| O=C1CCCCCN1Cc1ncnn1Cc1c(F)cccc1Cl | 5.46 |
| Cc1n[nH]c(C)c1NC(=O)CN1CCCC1c1noc(C(C)C)n1 (stereo not drawn) | 14.1 |
| Cc1ccc(-c2ccccc2CC2(C(=O)NC(C)C)CCCNC2)cc1 (stereo not drawn) | 42.1 |
| c1cncc(-c2nc(C3CC3)ncc2-c2ccnc(N3CCCC3)n2)c1 | 51.5 |
| O=C(C1CC1)N1CC2(CCNCC2)c2cc(F)ccc21 | -12.2 |
| Cn1cc(C(=O)Nc2ccc3c(c2)N(C(=O)c2ccco2)CC3)nn1 | 20.1 |
| Cc1ccsc1CN(CCCO)Cc1nc2ccccc2[nH]1 | 23.2 |
| CN1CCCCC1Cc1nc2c(cc1C(N)=O)CCC2 (stereo not drawn) | -107 |
| COc1cccc(OC2CN(C(=O)CCn3cnnn3)C2)c1 | 55.9 |
| CCOCCNC(=O)c1cc(COc2cncc(Cl)c2)on1 | 29 |
| Cc1nc(CN(C)C2CCN(CCCc3ccccc3)C2)no1 (stereo not drawn) | -61.4 |
| C[C@]1(O)CN(Cc2cccc(C(=O)O)c2)CC[C@@H]1Oc1cccc(F)c1 | 17.4 |
| CCn1ncc2c1CCCC2NCc1ccc(OC)c(C)c1 (stereo not drawn) | 38 |
| Clc1ccc(Cc2nc(CNCCn3cccn3)cs2)cc1 | 16.6 |
| CC(C)(CNCc1ccc(OCc2cscn2)cc1)C(N)=O | -47 |

| SMILES | INHIBITION [%] |
| --- | --- |
| CC(=O)N1CCC2(CCN(C(=O)c3ccc(Cl)c(C(F)(F)F)c3)C2)C1 (stereo not drawn) | 50.9 |
| CCOc1cccc(C(=O)NCCC(=O)Nc2ccncc2)c1 | 46.6 |
| Cc1cc(NC(=O)CNC2CCc3nc(C(C)C)nn3C2)no1 (stereo not drawn) | -7.31 |
| CCCc1noc(C[S+]([O-])CC(=O)NCc2ccccc2)n1 (stereo not drawn) | 23.2 |
| CC1CCc2nn(CCNC(=O)C3CCCC3)c(=O)cc2C1 (stereo not drawn) | -28.1 |
| CNC(=O)[C@@H]1C[C@H](n2cc(-c3ccc(CN4CC=CC4)cc3)nn2)CN1 | 41.2 |
| Cn1cc(N2C(=O)CC[C@@H]3[C@H]2CCN3Cc2cccc(C#N)c2)cn1 | -24.1 |
| COc1cccc(CN2CCC3(CC2)CCN(c2ncc(C)cn2)C3)c1 | 65.9 |
| CN1CCCC(c2cccc(-c3cccc(F)c3)n2)C1 (stereo not drawn) | 36 |
| CN1CCCC1CNC(=O)CCCOc1ccc(Cl)cc1 (stereo not drawn) | 24.665 |
| Cn1cc(-c2nnn3c2COC(CNCC2CCOCC2)C3)cn1 (stereo not drawn) | 5.67 |
| CC(=O)N(Cc1ncc(C)o1)C1CCN(CCc2cccs2)C1 (stereo not drawn) | 12.7 |
| CN(Cc1cccc2ncccc12)C(=O)CCC(F)(F)F | 19.7 |
| COCCN1CCC(CNC(=O)C2(c3ccc(Br)cc3)CCCC2)C1 (stereo not drawn) | 52.5 |
| Cc1c(C)n2c(SCC(=O)N3CCC(C)CC3)nnc2[nH]c1=O | -5.1 |
| Cc1cnc(C)c(N2CCCC(CO)(Cc3cccc(Cl)c3)C2)n1 (stereo not drawn) | 34.6 |
| COc1coc(CN2CCCC(CCc3ccccc3C)C2)cc1=O (stereo not drawn) | 46.4 |
| N#Cc1c(Cl)nsc1NCc1ccnc(OCC(F)(F)F)c1 | 81.7 |
| CCCNC(=O)c1cc(OC)c(OC)cc1N(C)S(C)(=O)=O | 24.9 |
| CC(SCC(=O)NC(N)=O)c1ccccc1F (stereo not drawn) | 24.7 |
